Inconclusive results are not listed. Active and inactive are the calls of the source. Calls come from the whole dose curve; as a rule, active = well fitted inhibition curve with a large enough effect; inconclusive = small, poorly fitted or top-dose-only effect; inactive = flat fitted curve, though single readings scatter.
What was measured:
[1] = biological target: Luciferin 4-monooxygenase (Photinus pyralis) (UniProt P08659); assay: Biochemical firefly luciferase enzyme assay for NPC (AID 624030); note: nearly all actives have a fitted effect of over 70% in size
Chain of Luciferin 4-monooxygenase (Photinus pyralis) (P08659 whole entry, looked up): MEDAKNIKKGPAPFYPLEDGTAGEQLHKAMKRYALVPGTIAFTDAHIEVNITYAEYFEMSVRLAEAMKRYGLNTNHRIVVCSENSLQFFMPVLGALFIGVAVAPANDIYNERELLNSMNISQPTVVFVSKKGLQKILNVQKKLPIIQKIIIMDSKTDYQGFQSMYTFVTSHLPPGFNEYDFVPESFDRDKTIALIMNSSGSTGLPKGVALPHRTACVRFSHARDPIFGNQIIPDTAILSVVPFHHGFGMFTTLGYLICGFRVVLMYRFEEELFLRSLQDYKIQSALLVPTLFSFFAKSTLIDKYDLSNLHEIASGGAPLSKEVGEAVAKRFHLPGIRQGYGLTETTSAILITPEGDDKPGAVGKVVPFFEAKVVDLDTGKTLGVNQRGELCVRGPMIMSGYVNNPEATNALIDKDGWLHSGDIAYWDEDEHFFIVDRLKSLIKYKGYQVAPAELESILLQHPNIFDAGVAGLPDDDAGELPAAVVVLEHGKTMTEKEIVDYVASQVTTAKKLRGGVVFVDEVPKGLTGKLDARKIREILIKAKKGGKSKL
Outline: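 Direct inhibition of firefly luciferase enzyme (10 nM final, 50 mM Tris Acetate) assessed by luminescence within 5 minutes. Percent activity scaled between DMSO and PTC124 positive control, with concentration-effect curves classified by fit quality and response.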

C2A = assay: qHTS profiling for inhibitors of Plasmodium falciparum proliferation (AID 504749); note: nearly all actives have a fitted effect of over 60% in size; settings: P. falciparum in erythrocytes, SYBR Green DNA, 72 h; series mostly up to 12.8 µM
Outline: (§1)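 SYBR Green fluorescence of parasite DNA, read after lysis and overnight dark incubation, measured growth over 72 h in erythrocyte culture at 0.3% parasitemia and 2.5% hematocrit. Data normalised to DMSO and 0.29 uM artemisinin, with plate-drift correction.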

CP185 = assay: as above; settings: P. falciparum in erythrocytes, SYBR Green DNA, 72 h; series mostly up to 12.8 µM
Outline: as §1

CP191 = assay: as above; settings: P. falciparum in erythrocytes, SYBR Green DNA, 72 h; series mostly up to 12.8 µM
Outline: as §1

CP211 = assay: as above; settings: P. falciparum in erythrocytes, SYBR Green DNA, 72 h; series mostly up to 12.8 µM
Outline: as §1

CP238 = assay: as above; settings: P. falciparum in erythrocytes, SYBR Green DNA, 72 h; series mostly up to 12.8 µM
Outline: as §1

CP266 = assay: as above; settings: P. falciparum in erythrocytes, SYBR Green DNA, 72 h; series mostly up to 12.8 µM
Outline: as §1

CP297 = assay: as above; settings: P. falciparum in erythrocytes, SYBR Green DNA, 72 h; series mostly up to 12.8 µM
Outline: as §1

ECU = assay: as above; settings: P. falciparum in erythrocytes, SYBR Green DNA, 72 h; series mostly up to 12.8 µM
Outline: as §1

HB3 = assay: as above; settings: P. falciparum in erythrocytes, SYBR Green DNA, 72 h; series mostly up to 12.8 µM
Outline: as §1

TAB113 = assay: as above; settings: P. falciparum in erythrocytes, SYBR Green DNA, 72 h; series mostly up to 12.8 µM
Outline: as §1

3D7 = assay: as above; settings: P. falciparum in erythrocytes, SYBR Green DNA, 72 h; series mostly up to 12.8 µM
Outline: as §1

CP194 = assay: as above; settings: P. falciparum in erythrocytes, SYBR Green DNA, 72 h; series mostly up to 12.8 µM
Outline: as §1

CP265 = assay: as above; settings: P. falciparum in erythrocytes, SYBR Green DNA, 72 h; series mostly up to 12.8 µM
Outline: as §1

CP268 = assay: as above; settings: P. falciparum in erythrocytes, SYBR Green DNA, 72 h; series mostly up to 12.8 µM
Outline: as §1

CP291 = assay: as above; settings: P. falciparum in erythrocytes, SYBR Green DNA, 72 h; series mostly up to 12.8 µM
Outline: as §1

DIV30 = assay: as above; settings: P. falciparum in erythrocytes, SYBR Green DNA, 72 h; series mostly up to 12.8 µM
Outline: as §1

Dd2 = assay: as above; settings: P. falciparum in erythrocytes, SYBR Green DNA, 72 h; series mostly up to 12.8 µM
Outline: as §1

PC15 = assay: as above; settings: P. falciparum in erythrocytes, SYBR Green DNA, 72 h; series mostly up to 12.8 µM
Outline: as §1

PC26 = assay: as above; settings: P. falciparum in erythrocytes, SYBR Green DNA, 72 h; series mostly up to 12.8 µM
Outline: as §1

Measured: Potency
Potency is the fitted concentration of half-maximal effect.

CN1CCC[C@@H](CC2c3ccccc3Sc3ccccc32)C1
inactive: [1] | C2A | CP185 | CP191 | CP211 | CP238 | CP266 | CP297 | ECU | HB3 | TAB113

CC1(C)S[C@@H]2[C@H](NC(=O)[C@@H](N)c3ccccc3)C(=O)N2[C@H]1C(=O)O[C@H]1OC(=O)c2ccccc21
inactive: all assays above

COc1cc(N)c(Cl)cc1C(=O)N[C@H]1CCN(CCCOc2ccc(F)cc2)C[C@H]1OC
inactive: [1] | CP266 | CP268 | CP297 | PC15
active: CP191 2 µM | CP265 3.98 µM | Dd2 3.55 µM

CCOC(=O)O[C@]1(C(=O)COC(=O)CC)CC[C@@H]2[C@@H]3CCC4=CC(=O)C=C[C@@]4(C)[C@H]3[C@H](O)C[C@]21C
not listed: [1]
inactive: all other assays above

C[C@@H](C(=O)O)c1ccc(C(=O)c2ccccc2)s1
active: [1] 4.89 µM
not listed: CP266
inactive: all other assays above

NS(=O)(=O)c1cc2c(cc1C(F)(F)F)N[C@H](Cc1ccccc1)NS2(=O)=O
inactive: all assays above

CC(=O)[C@@H]1CC[C@@H]2[C@@H]3C[C@H](C)C4=CC(=O)CC[C@@]4(C)[C@H]3[C@H](O)C[C@]21C
not listed: CP297
inactive: all other assays above

CCN(CC)[C@@H](C)CN1c2ccccc2Sc2ccccc21
inactive: [1] | C2A | CP185 | CP211 | CP238 | CP266 | CP297 | DIV30 | HB3 | PC15
active: Dd2 1.26 µM

O=C(O)[C@@H]1[C@@H]2C[C@H]3c4[nH]c5ccccc5c4CCN3C[C@@H]2CC[C@@H]1O
inactive: 3D7 | CP268 | Dd2 | HB3 | PC26

O=C(OC[C@@H](O)CO)c1ccccc1Nc1ccnc2cc(Cl)ccc12
inactive: all assays above

CCCCC[C@H](O)/C=C\[C@H]1[C@H](C/C=C\CCCC(=O)O)[C@@H](O)C[C@H]1O (tested in a mixture with another compound)
inactive: all assays above

C/C(=C(/CCO)SSC[C@@H]1CCCO1)N(C=O)Cc1cnc(C)nc1N
inactive: [1]

CCC(=O)[C@@]1(C)[C@H](C)C[C@@H]2[C@@H]3CCC4=CC(=O)C=C[C@@]4(C)[C@H]3[C@H](O)C[C@]21C
not listed: [1] | 3D7
inactive: all other assays above

O=C1O[C@@H]([C@@H](O)CO)[C@@H](O)[C@H]1O
inactive: all assays above

CC=C(/C(=C/C)c1ccc(O)cc1)c1ccc(O)cc1
inactive: all assays above

COc1cc2nc(N3CCN(C(=O)[C@@H]4CCCO4)CC3)nc(N)c2cc1OC
not listed: CP266
inactive: all other assays above

CC(=O)O[C@H]1C[C@@]2(C)[C@H](C[C@@H](O)[C@H]3[C@@]4(C)CC[C@@H](O)[C@@H](C)[C@H]4CC[C@@]32C)C1=C(CCC=C(C)C)C(=O)O
inactive: all assays above

CC(C)(C)NC[C@H](O)COc1cccc2c1C[C@@H](O)[C@@H](O)C2
inactive: all assays above

CCC(=O)OCC(=O)[C@@]1(OC(=O)CC)[C@H](C)C[C@@H]2[C@@H]3[C@H]([C@@H](O)C[C@@]21C)[C@]1(C)C=CC(=O)C=C1C[C@@H]3Cl
inactive: [1] | C2A | CP185 | CP194 | CP211 | CP266
active: CP297 5.1 µM | HB3 3.55 µM

CS(=O)(=O)c1ccc([C@H](O)[C@H](CF)NC(=O)C(Cl)Cl)cc1
inactive: [1]

C=Cc1c(C)c2cc3nc(cc4[nH]c(cc5nc(cc1[nH]2)C(C)=C5CCC(=O)O)c(CCC(=O)OC)c4C)[C@@]1(C)C3=CC=C(C(=O)OC)[C@H]1C(=O)OC (tested in a mixture with another compound)
inactive: [1] | CP194 | CP266 | CP291 | CP297 | DIV30 | PC26
active: 3D7 3.55 µM | C2A 14.1 µM | CP191 11.2 µM | CP238 11.2 µM | CP265 10 µM | Dd2 2.24 µM | ECU 3.98 µM | HB3 4.47 µM | PC15 5.01 µM | TAB113 1.78 µM

O=C(O)COCCN1CCN([C@@H](c2ccccc2)c2ccc(Cl)cc2)CC1
not listed: CP191 | HB3
inactive: all other assays above

COC(=O)[C@@H]1[C@@H]2C[C@H]3c4[nH]c5cc(OC)ccc5c4CCN3C[C@@H]2C[C@H](OC(=O)/C=C\c2cc(OC)c(OC)c(OC)c2)[C@H]1OC
active: DIV30 5.1 µM | PC26 6.42 µM
inactive: [1] | CP185 | CP266

CN[C@H]1[C@@H](O)[C@@H](NC)[C@@H]2O[C@@]3(O)C(=O)C[C@@H](C)O[C@H]3O[C@H]2[C@H]1O
not listed: [1]
inactive: all other assays above

CCc1c(C)[nH]c2c1C(=O)[C@H](CN1CCOCC1)CC2
inactive: all assays above

CCO[C@H]1O[C@@H]([C@H](COCc2ccccc2)OCc2ccccc2)[C@@H](OCc2ccccc2)[C@H]1O
not listed: CP266 | HB3 | DIV30 | PC26
inactive: all other assays above

Clc1ccc([C@H](Cn2ccnc2)OCc2c(Cl)cccc2Cl)c(Cl)c1
active: 3D7 2.51 µM | CP191 3.16 µM | CP238 3.55 µM | CP265 3.16 µM | DIV30 7.21 µM | Dd2 3.55 µM | ECU 1.78 µM | HB3 3.98 µM | PC26 4.55 µM | TAB113 3.98 µM
inactive: [1]

Source: PubChem BioAssay (NCATS)
